# 12-LOX inh – ALOX12 (human) lipoxygenase inhibition. hit rate 1.1% among 580,000. P18054. AID 1671190. Potency, µM (doses to about 108 µM), inactives show top-dose activity change, negative = inhibition, most hits filed as inhibitors. purified 12hLO, xylenol orange hydroperoxide absorbance
#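 Purified human 12hLO at 150 nM in 25 mM Hepes, 0.01% Triton X-100, pH 7.0, preincubated 15 min at room temperature with compound. Reaction started with 40 uM arachidonic acid, 30 min at room temperature. Hydroperoxide measured by Fe-xylenol orange, 573/405 nm absorbance ratio.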
# VDR inhibitor – inhibitors of human vitamin D receptor | P11473 | VDR-SRC2-3 peptide fluorescence polarization, 2 h | Potency, µM, for inactives: max response, negative = inhibition, usual class: inhibitors | hit rate 0.93% among 400,000
#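 FP read-out; VDR + SRC2-3 coactivator peptide; 23 nl compound by pintool; 2 h RT incubation; reagents held at 4 deg C, protected from light.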
# PLK1 PBD inh – inhibitors of human PLK1 polo-box domain binding; P53350; Plk1 PBD binding of FITC phosphopeptide, fluorescence polarization; Potency, µM, without a hit: max response, negative = inhibition, usual class: inhibitors; hit rate 2.8% among 360,000; AID 720504; note: series mostly up to about 57 µM; nearly all actives have a fitted effect of over 65% in size
# Target sequence (P53350 whole entry, looked up, the tested form may be a part): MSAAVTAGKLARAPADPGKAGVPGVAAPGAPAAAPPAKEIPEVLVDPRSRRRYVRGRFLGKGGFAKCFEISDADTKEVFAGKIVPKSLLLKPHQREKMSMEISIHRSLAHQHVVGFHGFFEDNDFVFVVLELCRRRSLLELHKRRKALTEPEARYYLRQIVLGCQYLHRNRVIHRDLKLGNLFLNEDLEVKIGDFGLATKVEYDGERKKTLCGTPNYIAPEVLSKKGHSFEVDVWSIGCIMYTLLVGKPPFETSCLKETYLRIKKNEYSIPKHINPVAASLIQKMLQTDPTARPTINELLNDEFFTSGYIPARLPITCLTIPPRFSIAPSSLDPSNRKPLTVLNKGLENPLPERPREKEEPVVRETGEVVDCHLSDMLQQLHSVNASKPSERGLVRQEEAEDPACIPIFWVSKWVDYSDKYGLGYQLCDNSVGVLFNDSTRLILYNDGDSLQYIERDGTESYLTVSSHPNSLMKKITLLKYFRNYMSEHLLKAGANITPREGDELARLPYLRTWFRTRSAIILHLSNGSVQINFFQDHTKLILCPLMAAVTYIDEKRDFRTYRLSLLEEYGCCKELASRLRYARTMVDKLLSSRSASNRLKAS
# Sfp inh – inhibitors of Bacillus subtilis Sfp phosphopantetheinyl transferase | AID 1490 | Biochemical Sfp PPTase activity, qHTS | Q9F4F7 | hit rate 3.5% among 310,000 | Potency, µM, for inactives: largest response in the series, negative = inhibition, actives largely listed as inhibitors;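 note: the enzyme is Sfp with the accession as filed and its product quenches rhodamine fluorescence; 0% = enzyme reaction without inhibitor and -100% = no enzyme wells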
#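 Buffer: 50 mM Hepes-Na pH 7.6, 10 mM MgCl2, 0.01% Nonidet P-40, 0.01% BSA. Enzyme 15 nM, pre-exposed to compound 15 min; substrates then added and fluorescence change tracked over 30 min.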
# TbPYK inh – Trypanosoma brucei pyruvate kinase inhibition, cherry-pick confirmation | shares compounds with PLK1 PBD inh | hit rate 67% among 890 | recombinant TbPYK, Kinase-Glo ATP luminescence | AID 720569 | Potency, µM (series often up to 76.9 µM), for the others: top-dose activity change, negative = inhibition, actives largely listed as inhibitors; note: nearly all actives have a fitted effect of over 70% in size
# TbPYK ADP-Glo – orthogonal confirmation of Trypanosoma brucei pyruvate kinase inhibitors | Potency, µM (highest dose often 76.9 µM), inactives show top-dose activity change, negative = inhibition, actives largely listed as inhibitors | recombinant TbPYK, ADP-Glo luminescence, 60 min | shares compounds with PLK1 PBD inh | hit rate 62% among 890; note: nearly all actives have a fitted effect of over 75% in size
# * = called active by the depositor; i = inactive; ? = inconclusive; · = no result given; [ ] = dose if it differs, or a comment. Most compounds without a hit are left out; they make up all but 4.2% or so of the library. Calls come from the whole dose curve; as a rule, active = well fitted curve in the direction sought with a large enough effect; inconclusive = small, poorly fitted or top-dose-only effect, or another doubt; inactive = no such curve, though single readings can be large; an effect the other way counts as inactive or inconclusive. Unless noted, % is set by controls: 0 for no effect and ±100 for the full control effect; potency is the fitted concentration of half-maximal effect.
SMILES,12-LOX inh,VDR inhibitor,PLK1 PBD inh,Sfp inh,TbPYK inh,TbPYK ADP-Glo
COc1ccc(C)cc1NC(=O)C(c1ccccc1)N1CCN(CC(=O)N2CCOCC2)CC1 (stereo not given),1%,-9%,-2%,·,·,·
Cn1c(=O)[nH]c(=O)c2c1nc(NCc1ccccc1)n2CCO,-31%,·,·,·,·,·
CCOc1ccc(CN2CCC3(Cc4ccccc4CNC3=O)C2)cc1 (stereo not given),-1%[6.33 µM],·,·,·,·,·
C=CCNC(=S)NNC(=O)c1cccn(Cc2ccc(Cl)cc2Cl)c1=O,?,-5%,-16%,6%,0.89µM*,2.8µM*
COC(=O)C1CCN(c2cc(Cl)nc(N)n2)CC1,-6%,-4%,7%,18%,·,·
CCCn1c(SCC(=O)Nc2nc(-c3ccc(OC)cc3)cs2)nc2c1c(=O)n(C)c(=O)n2C,7%,0%,-12%,10%,11%,2%
CC(OC(=O)C1=Cc2ccccc2OC1)C(=O)NCC1CCCO1 (stereo not given),?,?,12µM*,·,-7%,-7%
O=C(CCc1ccccc1)NNC(=O)Nc1cccc(Cl)c1,472%,-12%,3%,8%,·,·
O=C1C2=C(c3ccccc31)[N+](=O)C1CCCCC1N2[O-] (stereo not given),?,?,?,-14%,·,·
O=C(COc1c(Cl)cccc1Cl)Nc1ccccc1N1CCCC1,-6%,2%,-5%,-4%,·,·
COc1cc(N=c2ssnc2Cl)cc(OC)c1OC,?,?,0.95µM*,14µM*,3.5µM*,6.3µM*
Cc1cc(C)c(S(=O)(=O)/N=C2/C=C(Sc3ncn[nH]3)C(=O)c3ccccc32)cc1C,?,?,0.84µM*,1µM*,1.4µM*,2.5µM*
O=S(=O)(NCCC1=CCCCC1)c1cccc(S(=O)(=O)N2CCOCC2)c1,22%,-27%,2.7µM*,14%,0%,-6%
CC1=C(C(=O)N(C(C)C)C(C)C)CC(CC(=O)NCc2ccco2)C(=O)N1Cc1ccccc1 (stereo not given),7%,·,-7%,·,·,·
CC(C)CC1CC(=O)OC1(C)C(=O)CSc1nc2ccccc2s1 (stereo not given),?,-19%,19µM*,-22%,?,?
CCCn1c(C)nc2c(N3CCCN(Cc4ccccc4)CC3)nc(C)nc21,·,·,·,19%,·,·
O=C(CSc1ccc(-c2nc3ccccc3[nH]2)cn1)N1CCN(C(=O)c2ccco2)CC1,?,?,30µM*,-4%,?,?
O=C(CCS(=O)(=O)c1ccccc1)N1CCN(c2cccc(C(F)(F)F)c2)CC1,-5%,5%,-26%,11%,·,·
Cc1ccccc1N/N=C/c1ccc(C#N)cc1,?,-7%,-5%,12%,·,·
CCSc1nnc(NC(=O)c2ccco2)s1,0%,-4%,-4%,5%,·,·
O=C(O)Cc1ccc2sc(-c3ccccc3)nc2c1,-5%,-6%,0%,13%,32µM*,7%
N/C(=N/OC(=O)c1ccccc1Cl)c1nonc1N,-16%,-5%,-4%,-11%,25µM*,6%
N#Cc1ccc(N=c2ssnc2Cl)cc1,-62%,14µM*,1.3µM*,8.9µM*,7.1µM*,7.9µM*
O=C(Nc1nc2ccc(S(=O)(=O)N3CCCC3)cc2s1)c1ccccn1,?,-21%,-16%,-67%,?,?
COC(=O)c1ccc(C2Nc3ccc(/C(C)=N/NC(=O)C(OC)c4ccccc4)cc3C3C=CCC32)cc1 (stereo not given),?,-28%,-16%,?,?,?
SMILES,12-LOX inh,VDR inhibitor,PLK1 PBD inh,Sfp inh,TbPYK inh,TbPYK ADP-Glo
O=C(NCCc1ccccc1)c1ccc(CS(=O)(=O)Cc2ccccc2Cl)o1,0%,-5%,·,·,·,·
Cc1ccc(-c2csc3ncn(-n4c(C)ccc4C)c(=O)c23)o1,?,?,?,-11%,-24%,?
NC(=O)CSc1nnc(-c2ccccn2)n1Cc1ccco1,?,6%,2%,1%,·,·
CCN(CC)Cc1cc(O)c(CN(CC)CC)cc1O,49%,-3%,4.2µM*,10µM*,-99%,10µM*
Cc1cc(O)c(CN(C)C)c2c1C(=O)/C(=C/c1ccco1)O2,?,-22%,-20%,-27%,·,·
Cc1ccc(S(=O)(=O)N(C)C[C@H]2OCCCC[C@@H](C)Oc3ccc(N(C)C)cc3C(=O)N([C@H](C)CO)C[C@@H]2C)cc1,?,·,-9%,·,7.1µM*,7.9µM*
COc1ccc(OC)c(NC2c3ccccc3C(=O)N2Cc2ccc3c(c2)OCO3)c1 (stereo not given),5%,1%,-7%,7%,?,35µM*
c1ccc(Cc2nn3c(C4COc5ccccc5O4)nnc3s2)cc1 (stereo not given),-5%,-44%,21µM*,14µM*,?,?
CN(C)c1ccc(Cc2cc3c(O)ccc(O)c3cc(Cc3ccc(N(C)C)cc3)c2=O)cc1,?,45µM*,0.95µM*,·,3.5µM*,3.5µM*
Cc1ccc(-n2c(N)c(C(=O)N3CCN(C)CC3)sc2=S)cc1,-17%,25µM*,3µM*,-93%,0.63µM*,4.5µM*
COc1cc(/C=C2/SC(=S)N(Cc3ccccc3)C2=O)ccc1O,8%,-2%,15%,-7%,·,·
NC1=C(Br)C(=O)c2ccccc2C1=O,0%,-3%,-8%,-5%,·,·
CCCSc1nc(C)c(CC(=O)OCC)c(=O)[nH]1,-25%,-3%,-8%,-6%,·,·
Cc1ccc(S(=O)(=O)NNc2ccccc2)c(C)c1,?,?,21µM*,18µM*,16µM*,?
Cc1ccn2cc(-c3cccc(S(=O)(=O)N4CCCC4)c3)nc2c1,-28%,-8%,-15%,7%,·,·
CC1(C)Cc2c(C#N)c(NCCc3ccccc3)nc(-c3ccco3)c2CO1,?,?,?,50µM*,?,13µM*
CCOC(=O)Cc1csc2nc(-c3ccccc3)cn12,8%,·,·,·,·,·
Cc1ccc(NC(=O)CCCCCC2NC(=O)NC2C)cc1 (stereo not given),-13%,-2%,-7%,16%,·,·
O=C1N=C(c2ccccc2)S/C1=C\c1cccs1,?,?,24µM*,35µM*,4.5µM*,6.3µM*
Cc1ccc(S(=O)(=O)C=CS(=O)(=O)c2ccc(C)cc2)cc1,8.9µM*,·,2.7µM*,·,-61%,?
C=CCOc1ccc(/C=C2/C(=O)ON=C2C)cc1OC,18µM*,-14%,2.4µM*,45µM*,13µM*,?
Cn1c(=S)[nH]c2scc(-c3cccs3)c2c1=O,?,-23%,?,?,11µM*,14µM*
